A short description of test [1]: Viability qHTS for spleen associated tyrosine kinase inhibitor (SYKi) naive MV4-11 cells (AID 1963823). Further: nearly all actives have a fitted effect of over 40% in size. An outline of the steps: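 Seeding of 500 SYKi-naive MV4-11 cells per well onto pre-dispensed compounds preceded a 72 hr incubation at 37 C. Luminescent CellTiter-Glo signal, read after 10 min at room temperature, reflected viable cells.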
(In general: In qHTS, concentration-response curves come from the screen itself.)

Test [2] in a line: Viability qHTS for spleen associated tyrosine kinase inhibitor (SYKi) drug resistant MV4-11 cells (AID 1963824). Further: nearly all actives have a fitted effect of over 35% in size. An outline of the steps: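 SYK-inhibitor-resistant MV4-11 AML cells were seeded at 500 per well onto compound and cultured 72 hours (37 °C, 5% CO2). CellTiter-Glo was then added, and after 10 min at room temperature, luminescence gave viability.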

“And” between values parts separate entries of the source, which are not always exact repeats. Equal values may be shown once. Records with an inconclusive call do not appear. Values without a mark were called inactive. The source made the active and inactive calls. The call rests on the fitted dose curve; in most records, active means well fitted cell-killing curve with a large enough effect; inconclusive means small, poorly fitted or top-dose-only effect, or effect the other way; inactive means no such curve, though single readings can be large or run the other way.
Potency means the concentration at half of the fitted maximal effect.

For the molecule `CCC1C2CC3C4N(C)c5ccccc5C45CC(C2C5O)N3C1O` (stereo unspecified), the Potency result in test [1] and in test [2] was “inactive” each time.
As for `C=C(CO)[C@@]12O[C@@H]1[C@@]1(C)C(=CC2=O)CC[C@@H](O)[C@@H]1C`, the Potency in test [1] is 8.2 µM (active); in test [2], 5.17 µM (active).
In the case of `COC(=O)C1(C)CCC(=O)C2(C)c3c(O)cc(C(C)C)cc3C(O)C(OC(C)=O)C12` (stereo unspecified), the Potency result in test [1] and in test [2] was “inactive” in each case.
As to `CC1=CC2/C=C(\C)CCC(O)C(O)/C=C/C(=O)C23C(=O)NC(CC(C)C)C3C1C` (stereo unspecified), the values for the Potency in test [1] and in test [2] were 1.26 µM (active) and 1.42 µM (active), respectively.
Turning to `C/C=C(\C)C(=O)OC1C(C)OC(OC2C(C)OC(OC3CCC4(C)C(=CCC5C4CCC4(C)C(C(C)OC6OC(COC7OC(CO)C(O)C(O)C7O)C(O)C(O)C6O)CCC54O)C3)CC2OC)C(O)C1OC` (stereo unspecified), in test [1], the viability (% of control) is 78.5% [at 9.25 µM]. Further, the viability, % of control in test [2] is 105% [at 9.25 µM].
As to `C[C@]12CC[C@H]3[C@@H](CCC4=C/C(=N/OCC(=O)O)CC[C@@]43C)[C@@H]1CC[C@@H]2O`, the Potency entry in test [1] and in test [2] was “inactive” each time.
As to `CN(C)[C@@H]1C(=O)C(C(N)=O)=C(O)[C@@]2(O)C(=O)C3=C(O)c4c(O)ccc(Cl)c4[C@@](C)(O)C3C[C@@H]12` (stereo partly specified), the Potency entry in test [1] and in test [2] was “inactive” each time.
`C/C=C(\C)C(=O)OC1CC2C(CC=C3CC(OC4CC(OC)C(OC5CC(OC)C(OC6OC(C)C(OC7OC(CO)C(O)C(O)C7O)C(OC)C6O)C(C)O5)C(C)O4)CCC32C)C2(O)CCC(C(C)=O)C12C` (stereo unspecified): in test [1], the viability (% of control) is 73.7% [at 9.25 µM]. Moreover, in test [2], the viability, % of control was 85.3% [at 9.25 µM].
For `C[C@@H]1O[C@@H](O[C@H]2CC[C@@]3(C)C(CC[C@@H]4C3CC[C@]3(C)[C@@H](C5=CC(=O)OC5)CC[C@]43O)C2)[C@H](O[C@@H]2O[C@H](CO)[C@@H](O)[C@H](O)[C@H]2O)[C@H](O)[C@H]1O` (stereo partly specified), the Potency in test [1] was 0.343 µM (active); in test [2], 0.172 µM (active).
Take `C[C@@]1(CO)[C@H](O)CC[C@@]2(C)[C@H]1CC[C@H]1C[C@@H]3C[C@@]12CC[C@]3(O)CO`: the Potency in test [1] and in test [2] was 1.01 µM (active) in each case.
In the case of `CN1C2CCC1CC(OC(=O)N1Cc3ccccc3NC1=O)C2` (stereo unspecified), the Potency result in test [1] and in test [2] was “inactive” each time.
Take `Cc1ccc2c(c1)[C@H]1CN(C)CC[C@H]1N2C(=O)CSc1nnnn1-c1ccc(Cl)cc1`: the Potency result in test [1] and in test [2] was “inactive” each time.
Regarding `CC(C)[C@H]1OC(=O)[C@H](Cc2ccccc2)N(C)C(=O)[C@@H](C(C)C)OC(=O)[C@H](Cc2ccccc2)N(C)C(=O)[C@@H](C(C)C)OC(=O)[C@H](Cc2ccccc2)N(C)C1=O`, the Potency in test [1] is 3.85 µM (active); in test [2], 5.44 µM (active).
On to `CC[C@@H]1C[C@H]2CC[C@H](O2)[C@H](C)C(=O)O[C@@H](C)C[C@@H]2CC[C@@H](O2)[C@@H](C)C(=O)O[C@H](C)C[C@H]2CC[C@H](O2)[C@H](C)C(=O)O[C@@H](C)C[C@@H]2CC[C@@H](O2)[C@@H](C)C(=O)O1`, for which the Potency in test [1] was 0.0343 µM (active); in test [2], 0.0385 µM (active).
The matching figures for `C[C@]12CC[C@H](O)CC1=CC[C@@H]1C2CC[C@]2(C)[C@@H](C3=CC(=O)OC3)CC[C@]12O` (stereo partly specified): 11.4 µM (active) and 4.04 µM (active).
For the molecule `CO[C@H]1[C@@H](O)[C@@H](C)O[C@@H](O[C@@H]2C=C3C(OC(C)=O)CC4(O)C(CC[C@]5(C)[C@@H](C6=CC(=O)OC6)CC[C@]45O)[C@@]3(C)CC2)[C@@H]1O` (stereo partly specified), the figures for the Potency in test [1] and in test [2] were 0.0685 µM (active) and 0.0769 µM (active), respectively.
`COC1C(O)C(C)OC(OC2C(CO)O[C@@H](O[C@@H]3CC4CCC5C(CC[C@]6(C)[C@@H](C7=CC(=O)OC7)CC[C@]56O)[C@@]4(C)[C@H](OC(C)=O)C3)C(O)C2O)C1O` (stereo partly specified): the Potency in test [1] was 2.43 µM (active); in test [2], 1.09 µM (active).
For `C=C1[C@@H](C)[C@H]2[C@H](Cc3ccccc3)NC(=O)[C@]23OC(=O)/C=C/C(=O)CCC[C@@H](C)C/C=C/[C@H]3[C@@H]1O`, the Potency in test [1] and in test [2] was 0.92 µM (active) each time.
On to `CO[C@@H]1[C@H](O)[C@@H](O[C@@H]2C[C@H]3CC[C@@H]4C(CC[C@]5(C)[C@@H](C6=CC(=O)OC6)CC[C@]45O)[C@@]3(C)[C@H](O)C2)O[C@H](C)[C@@H]1O[C@@H]1O[C@H](CO)[C@@H](O)[C@H](O)[C@H]1O` (stereo partly specified), for which the values for the Potency in test [1] and in test [2] were 0.0968 µM (active) and 0.0544 µM (active), respectively.
Turning to `CC(=O)OC12C(O)C(C)C3(O)C4C=C(C)C(=O)C4CC(CO)=CC3C1C2(C)C` (stereo unspecified), the Potency result in test [1] and in test [2] was “inactive” each time.
Take `C[C@H](CCC(=O)O)C[C@H](C)C[C@H](C)C(=O)/C=C(\O)[C@H](C)C[C@H](C)C/C=C/[C@@H](C)[C@@H](O)[C@@H](C)[C@@H](O)C[C@@H]1CC[C@@](C)([C@H]2CC[C@@](C)([C@@H](C)O)O2)O1`: the Potency in test [1] is 2.52 µM (active); in test [2] it was 2.82 µM (active).
With `CC(C)(C)[C@]1(O)C[C@@H]2OC(=O)C[C@@]23C(=O)O[C@@H]2OC(=O)[C@@H](O)[C@]213`, the Potency result in test [1] and in test [2] was “inactive” in each case.
Take `C=C1C[C@@H]2[C@H](CC[C@]3(C)C(=O)CC[C@@H]23)[C@@]2(C)C=CC(=O)C=C12`: the Potency was 9.44 µM (active) and 14.8 µM (active) in test [1]; 5.96 µM (active) and 11.8 µM (active) in test [2].
With `CN1Cc2c(ccc3c2OCO3)[C@@H]2[C@H]1c1cc3c(cc1C[C@@H]2O)OCO3`, the Potency in test [1] is 3.21 µM (active); in test [2], 2.55 µM (active).
As for `CC(=O)O[C@@H]1CC2C(C)(C)C(=O)C=C[C@]2(C)C2CC[C@]3(C)C(=CC(=O)O[C@H]3c3ccoc3)[C@@]21C` (stereo partly specified), the values for the Potency in test [1] and in test [2] were 11.6 µM (active) and 13 µM (active), respectively.
Turning to `CC(=O)O[C@H]1C[C@]2(O)[C@@H]3CC[C@@H]4C[C@@H](O)CC[C@]4(C)[C@H]3CC[C@]2(C)[C@H]1c1ccc(=O)oc1`, the Potency in test [1] was 0.0259 µM (active); in test [2], 0.0231 µM (active).
The matching figures for `CC(C)=CCC[C@]1(C)C=Cc2c(O)c3c(c(CC=C(C)C)c2O1)O[C@]12C(=C[C@@H]4CC1C(C)(C)O[C@@]2(C/C=C(/C)C(=O)O)C4=O)C3=O`: 0.517 µM (active) and 0.461 µM (active).
As for `C[C@@H]1CCC/C=C/[C@H]2C[C@@H](O)C[C@@H]2[C@@H](O)/C=C/C(=O)O1`, the Potency in test [1] was 0.184 µM (active); in test [2], 0.146 µM (active).
For the molecule `CCN1CC2(COC)C3[C@@H](OC)C4C1C3(C1C[C@]3(O)[C@H](OC(=O)c5ccccc5)C1[C@]4(OC(C)=O)[C@@H](O)[C@@H]3OC)[C@H](OC)C[C@H]2O` (stereo partly specified), the Potency result in test [1] and in test [2] was “inactive” throughout.
Turning to `COC(=O)C1(C)CCC(O)C2(C)c3c(O)cc(C(C)C)cc3C(O)C(OC(C)=O)C12` (stereo unspecified), the Potency result in test [1] and in test [2] was “inactive” each time.
For the molecule `CC1Oc2cc3c(-c4c(O)cc(O)c5c(O)c6c(cc45)OC(C)C(C)C6=O)c(O)cc(O)c3c(O)c2C(=O)C1C` (stereo unspecified), the Potency is 5.17 µM (active) in test [1] and 4.61 µM (active) in test [2].
With `COc1cc(O)c2c(c1)CCC[C@@H](O)[C@H](O)C(=O)/C=C\C[C@H](C)OC2=O`, the Potency in test [1] was 1.8 µM (active); in test [2], 2.86 µM (active).
Take `CCC(C)(O)C1(C(=O)O)COC(=O)C1` (stereo unspecified): the Potency entry in test [1] and in test [2] was “inactive” each time.
As for `CCN1C[C@]2(COC)[C@H](O)C[C@H](OC)[C@]34[C@@H]5C[C@]6(O)[C@H](OC(=O)c7ccccc7)[C@@H]5[C@@](O)([C@H]([C@H](OC)[C@H]23)[C@@H]14)[C@@H](O)[C@@H]6OC`, the Potency entry in test [1] and in test [2] was “inactive” in each case.
Take `CO[C@@H]1C[C@H](O[C@H]2CC[C@@]3(C)C(CCC4C3CC[C@]3(C)[C@@H](C5=CC(=O)OC5)[C@@H](OC(C)=O)CC43O)C2)O[C@H](C)[C@@H]1O[C@H]1O[C@H](CO[C@@H]2O[C@H](CO)[C@@H](O)[C@H](O)[C@H]2O)[C@@H](O)[C@H](O)[C@H]1O` (stereo partly specified): the Potency in test [1] was 0.31 µM (active); in test [2] it was 0.155 µM (active).
The matching figures for `CCC(C)(C#N)O[C@@H]1O[C@H](CO)[C@@H](O)[C@H](O)[C@H]1O` (stereo partly specified): “inactive” and “inactive”.
In the case of `COc1ccc2c(c1)/C(=C/c1cnc[nH]1)C(=O)N2`, the Potency in test [1] is 0.461 µM (active); in test [2] it was 1.64 µM (active).
The matching figures for `CC(C)(O)/C=C/C(=O)[C@](C)(O)[C@H]1[C@H](O)C[C@@]2(C)[C@@H]3CC=C4[C@@H](C[C@H](O)C(=O)C4(C)C)[C@]3(C)C(=O)C[C@]12C`: 0.317 µM (active) and 0.282 µM (active).

(Values after PubChem BioAssay (NCATS).)
